# Experimental data published in PubChem BioAssay.
# Activity calls are given as the source filed them.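 How the source made its calls, unless noted: active means visually confirmed hit in the image check and inhibition above 20%; inconclusive means visually confirmed hit but inhibition not above 20%; inactive means no visual hit in the image check.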
# How the values were obtained:
# [1] = inhibitors of TNFa-induced NFkB p65 translocation, primary screen, imaging, HUVEC, MLSMR starter and 10KST1 sets (AID 438;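 active means inhibition above 20% together with a positive visual image hit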;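 further: compound added about 3h40 before a 20 min TNFalpha stimulation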;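 on inhibition: signal is the nuclear over cytoplasmic p65 intensity ratio per well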); conditions: HUVEC TNFa-induced p65 nuclear translocation; cell count: measured here: nuclei count (cytotoxicity indicator), at 2.08 µM; inhibition: at 2 µM, stronger effect = higher value, 0% TNFa-plus-vehicle, 100% no-TNFa wells
# [2] = reduction of polyQ htt aggregates in cells – imaging, exon1htt(103Q)mCFP cells, high-content imaging, primary screen (AID 483;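 active means visual image review flags a hit and inhibition of aggregation exceeds 20%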;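 further: compound exposure lasted 3 days before fixation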;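 on nuclei count: percent of the per-plate median nuclei count of sample wells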); conditions: exon1htt(103Q)mCFP cell line, aggregate imaging, at 2 µM; inhibition of aggregation: stronger effect = higher value; nuclei count: measured here: cell count, toxicity
# [3] = endothelial E-selectin expression blockers – imaging, HUVEC, immunofluorescence, MLSMR starter and 10KST1 sets, primary screen (AID 487); conditions: HUVEC TNFalpha-induced E-selectin immunofluorescence imaging, at 2 µM; inhibition: stronger effect = higher value; nuclei count: measured here: cell number, toxicity;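 on inhibition: signal is fraction of cell area covered by stained E-selectin grains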;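 on nuclei count: 100% = median nuclei count of all wells on the same plate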
# [4] = molecular target: Voltage-gated potassium channel subunit beta-2 (Rattus norvegicus) (UniProt P62483); assay: inhibitors of rat Kvbeta2 reductase activity – biochemical, NADPH fluorescence, primary screen (AID 622;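 active means fluorescence slope higher than the sample average by over 3 SD, cut at about -0.22 in these data, passing the limit was not always enough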;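 further: slope of raw intensity against log time taken from 70 to 1610 s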); conditions: recombinant KvBeta, 4-cyanobenzaldehyde reduction, at 10 µM, stronger effect = higher value
# [5] = molecular target: Voltage-gated potassium channel subunit beta-2 (Rattus norvegicus) (UniProt P62483); assay: enhancers of rat Kvbeta2 NADPH turnover – biochemical, NADPH fluorescence, primary screen (AID 623;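 active means NADPH fluorescence slope more negative than the mean of all samples by about 3 SD, 99.7% confidence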;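 further: fluorescence intensity change per second fitted from 20 to 320 s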); conditions: Recombinant KvBeta, NADPH fluorescence decrease slope, 10 min; at 10 µM; stronger effect = lower value
# [6] = molecular target: Alpha-2C adrenergic receptor (Homo sapiens) (UniProt P18825); assay: compounds altering alpha2C-coupled GIRK flux – cell-based, HEK293 alpha2C/GIRK1/2, thallium flux, primary screen (AID 624;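 active means fluorescence slope after compound addition differing from the mean of all screened samples at 99.7% confidence, in either direction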;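 further: slope of fluorescence ratio to pre-addition baseline per second over 15 to 24 s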); conditions: thallium flux BTC fluorescence, at 10 µM, actives lie on both sides
# [7] = blockers of RIG-like receptor reporter activation – cell-based, Sendai virus stimulus, luciferase, 10K MLSCN set, TLR/RLR signaling modifier project, primary screen (AID 602276;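 active means inhibition at or above 50% at 10 µM; inactive means inhibition below 50%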;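 further: firefly luciferase from ISG56 promoter only with Renilla not read in this screen; 0% = Sendai virus plus DMSO and 100% = medium plus DMSO without virus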); conditions: HEK293 RL24 IRF3 luciferase reporter, at 10 µM, stronger effect = higher value
# [8] = TLR3 IRF3 reporter activation blockers – cell-based, poly I:C stimulus, luciferase, 10K MLSCN set, primary screen (AID 602277;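 active means inhibition of the reporter signal at or above 50%; inactive means inhibition below 50%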); conditions: HEK293-TLR3 RL24 IRF3 luciferase reporter, at 10 µM, stronger effect = higher value
# Voltage-gated potassium channel subunit beta-2 (Rattus norvegicus), sequence (P62483 whole entry, looked up): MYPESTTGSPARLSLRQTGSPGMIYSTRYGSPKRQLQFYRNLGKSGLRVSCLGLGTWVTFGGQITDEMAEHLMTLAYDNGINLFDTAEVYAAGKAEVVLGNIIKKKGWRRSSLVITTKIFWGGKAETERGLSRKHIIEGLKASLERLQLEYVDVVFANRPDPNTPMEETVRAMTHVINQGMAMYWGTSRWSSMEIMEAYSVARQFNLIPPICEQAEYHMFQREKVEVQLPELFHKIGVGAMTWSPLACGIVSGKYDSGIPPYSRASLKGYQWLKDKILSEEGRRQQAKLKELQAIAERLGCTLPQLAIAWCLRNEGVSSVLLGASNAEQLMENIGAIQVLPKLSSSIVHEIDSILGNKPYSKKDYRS
# Alpha-2C adrenergic receptor (Homo sapiens), sequence (P18825 whole entry, looked up): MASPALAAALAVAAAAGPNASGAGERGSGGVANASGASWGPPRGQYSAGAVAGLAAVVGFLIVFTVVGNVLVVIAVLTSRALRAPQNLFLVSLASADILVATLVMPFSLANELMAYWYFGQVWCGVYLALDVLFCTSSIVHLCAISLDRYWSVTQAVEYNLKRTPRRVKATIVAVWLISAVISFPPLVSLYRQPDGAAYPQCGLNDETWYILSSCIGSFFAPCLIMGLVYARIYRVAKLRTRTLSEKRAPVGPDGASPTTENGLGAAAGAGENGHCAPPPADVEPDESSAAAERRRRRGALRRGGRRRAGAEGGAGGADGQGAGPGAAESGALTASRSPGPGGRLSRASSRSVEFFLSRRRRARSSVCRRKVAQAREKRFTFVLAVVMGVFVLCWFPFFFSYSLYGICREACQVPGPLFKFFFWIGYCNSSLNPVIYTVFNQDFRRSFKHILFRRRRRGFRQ
Structure (SMILES),cell count [1],inhibition [1],inhibition of aggregation [2],nuclei count [2] [%],inhibition [3],nuclei count [3] [%],fluorescence slope [4],NADPH fluorescence slope [5],slope [6],inhibition [7],inhibition [8]
CCCN1CCN(CCCNC(=O)C2CCCN(c3nc4ccc(OCC)cc4s3)C2)CC1 (stereo not drawn),513,-14% (inactive),23.6% (inactive),121,-18.5% (inactive),119,-0.398 (inactive),-4.5e-05 (inactive),0.00402 (inactive),-9.58% (inactive),-10.2% (inactive)
CC1CN(c2nc(-c3ccccc3)nc3ccccc23)CC(C)O1 (stereo not drawn),407,-6% (inactive),-1.5% (inactive),99.3,-29.4% (inactive),114,-0.333 (inactive),-5.3e-05 (inactive),0.00612 (inactive),12% (inactive),22% (inactive)
CC(CCc1ccco1)NC(=O)Cn1ncc2c1-c1ccccc1OC2 (stereo not drawn),762,-3.2% (inactive),-17.9% (inactive),126,0.8% (inactive),120,-0.539 (inactive),-1.5e-05 (inactive),0.00662 (inactive),-1.38% (inactive),11.2% (inactive)
COc1ccc(-c2nnn(CC(=O)c3ccc4c(c3)OCCO4)n2)cc1OC,507,-17.7% (inactive),-8.1% (inactive),122,17.9% (inactive),126,-0.48 (inactive),-4.4e-05 (inactive),0.00479 (inactive),19.3% (inactive),19.3% (inactive)
CCN(CC)CCn1c(=N)n(CCO)c2ccccc21,592,0.2% (inactive),19.1% (inactive),95.6,-30.1% (inactive),91.5,-0.376 (inactive),1.5e-05 (inactive),0.00357 (inactive),7.52% (inactive),39.8% (inactive)
CC1=C(C(=O)Nc2ccccc2)C(c2ccco2)C(C#N)=C(SCC(=O)Nc2cccc(C)c2C)N1 (stereo not drawn),625,15.7% (inactive),16% (inactive),89.5,-16.6% (inactive),129,-0.412 (inactive),-1.1e-05 (inactive),0.00681 (inactive),9.65% (inactive),21.2% (inactive)
COC(=O)CCC(=O)Nc1cccc(Br)c1,495,-5.7% (inactive),-24.7% (inactive),111,56.2% (active),91.4,-0.478 (inactive),-0.000246 (inactive),0.00597 (inactive),9.55% (inactive),17.4% (inactive)
Cc1ccc(C(=O)NCc2ccc3c(c2)OCO3)cc1S(=O)(=O)N1CCCCC1,437,4.7% (inactive),-2.6% (inactive),99.9,-39.8% (inactive),113,-0.451 (inactive),4.6e-05 (inactive),0.00487 (inactive),-2.9% (inactive),-10.9% (inactive)
CCOc1cc(C2C3=C(CCCC3=O)N(C)C3=C2C(=O)CCC3)cc(Cl)c1O,413,12.5% (inactive),-3.2% (inactive),94.1,-17.1% (inactive),112,-0.43 (inactive),5.6e-06 (inactive),0.00638 (inactive),4.36% (inactive),26.6% (inactive)
COc1ccc(N2CCN(C(=O)C(OC(C)=O)c3ccccc3)CC2)cc1 (stereo not drawn),594,-4.7% (inactive),-4.8% (inactive),92.4,-2.4% (inactive),95.4,-0.386 (inactive),4.8e-05 (inactive),0.00658 (inactive),11.4% (inactive),11.3% (inactive)
COc1ccc(Cn2nnnc2CN2CCOCC2)cc1,476,2.5% (inactive),-2.3% (inactive),108,1% (inactive),97.7,-0.441 (inactive),1.6e-05 (inactive),0.00479 (inactive),16.9% (inactive),15.2% (inactive)
N#C/C(=C(/O)CN1CCOCC1)c1nc2ccccc2s1,794,2.1% (inactive),-5.9% (inactive),104,-126% (inactive),129,-0.452 (inactive),4.4e-05 (inactive),0.00349 (inactive),-15.8% (inactive),-1.7% (inactive)
O=C(CCS(=O)(=O)c1cccc2nsnc12)N1CCN(Cc2ccc3c(c2)OCO3)CC1,582,4.1% (inactive),-47.2% (inactive),53.4,-84.7% (inactive),97.8,-0.533 (inactive),-4.8e-05 (inactive),0.00459 (inactive),2.36% (inactive),14.2% (inactive)
Oc1ccc(-c2n[nH]c(=S)n2Cc2ccccc2)cc1,409,9.6% (inactive),-13.1% (inactive),109,-75.1% (inactive),116,-0.485 (inactive),4.7e-05 (inactive),0.00348 (inactive),-8.79% (inactive),-1.56% (inactive)
Cc1ccc(-c2noc(CN3C(C)CCCC3C)n2)cc1 (stereo not drawn),483,2.1% (inactive),-5.2% (inactive),75.4,-26.4% (inactive),101,-0.531 (inactive),-1.6e-05 (inactive),0.00754 (inactive),2.73% (inactive),0.396% (inactive)
Cc1csc(NC(=O)c2cc3c(s2)-c2ccccc2OC3)n1,417,8.8% (inactive),27.8% (inactive),121,-27.8% (inactive),103,-0.247 (inactive),-1.9e-06 (inactive),0.00681 (inactive),-42% (inactive),-118% (inactive)
CCOC(=O)C1C2C=CC3(CN(Cc4ccco4)C(=O)C13)O2 (stereo not drawn),480,5.5% (inactive),16.2% (inactive),114,-57.8% (inactive),115,-0.469 (inactive),-6.4e-05 (inactive),0.00537 (inactive),13.9% (inactive),21.7% (inactive)
COc1cccc(Oc2cn[nH]c2-c2ccc(O)cc2O)c1,361,10.2% (inactive),-13.9% (inactive),103,-104% (inactive),101,-0.453 (inactive),4.8e-05 (inactive),0.0038 (inactive),-4.4% (inactive),12.8% (inactive)
FC(F)(F)c1cccc(N2CCN(Cc3cccnc3)CC2)c1,447,-3.8% (inactive),-15.1% (inactive),109,-57.5% (inactive),127,-0.505 (inactive),-6.8e-05 (inactive),0.00521 (inactive),17.4% (inactive),12.1% (inactive)
CC(C)(C)c1nnc(NC(=O)C2CCN(c3ncccn3)CC2)s1,547,-9.2% (inactive),-2.6% (inactive),106,-13.7% (inactive),111,-0.512 (inactive),-3.5e-05 (inactive),0.00755 (inactive),5.09% (inactive),31.5% (inactive)
Cc1ccccc1Nc1cc2ccccc2c(=O)[nH]1,481,-12.2% (inactive),-19.5% (inactive),102,-35% (inactive),98.8,-0.17 (inactive),1.6e-05 (inactive),0.00385 (inactive),-7.13% (inactive),20.8% (inactive)
Cc1ccc(CSC2=NCCN2C(=O)C2CC2)cc1,221,-0.8% (inactive),7.2% (inactive),100,-26.8% (inactive),107,-0.604 (inactive),-2e-05 (inactive),0.00584 (inactive),11% (inactive),11.8% (inactive)
CC1CCCCN1CCNS(=O)(=O)c1ccc2c(c1)oc(=O)n2C (stereo not drawn),248,0.3% (inactive),4.6% (inactive),89.3,18.9% (inactive),88.9,-0.424 (inactive),-6.8e-05 (inactive),0.00417 (inactive),15.8% (inactive),18.5% (inactive)
O=C(NCC(c1cccnc1)N1CCOCC1)c1cccs1 (stereo not drawn),357,9.8% (inactive),-3.5% (inactive),97.5,-81% (inactive),123,-0.414 (inactive),-1.2e-05 (inactive),0.00412 (inactive),5.49% (inactive),10.9% (inactive)
CCOC(=O)C1CCN(c2c(NCCN3CCN(c4ccccc4)CC3)c(=O)c2=O)CC1,533,7.8% (inactive),7.2% (inactive),96.5,-115% (inactive),95.9,-0.6 (inactive),-1.7e-05 (inactive),0.00543 (inactive),1.01% (inactive),28.4% (inactive)
O=C(NCc1cccs1)C1CC(=O)N(C2CCCC2)C1 (stereo not drawn),376,-14.4% (inactive),-18.1% (inactive),97.2,-121% (inactive),172,-0.56 (inactive),4.8e-05 (inactive),0.00628 (inactive),-9.61% (inactive),-21.8% (inactive)
C=CCn1c(SCC(=O)Nc2ccccc2OC)nnc1-c1ccco1,736,11% (inactive),1.8% (inactive),105,0.9% (inactive),120,-0.494 (inactive),-5.8e-05 (inactive),0.00624 (inactive),20.4% (inactive),22.4% (inactive)
Cc1cc(NS(=O)(=O)c2ccc(NC(=O)COc3ccccc3C(C)C)cc2)no1,579,-12.7% (inactive),17.6% (inactive),72.3,-2.6% (inactive),116,-0.555 (inactive),-3.3e-05 (inactive),0.00559 (inactive),14.6% (inactive),39.1% (inactive)
